Assay outcomes (PubChem)
Hits are enriched below; roughly 8.1% of the tested compounds scored in any of these assays.
ELG1 DNA repair = qHTS screen for small molecules that inhibit ELG1-dependent DNA repair in human embryonic kidney (HEK293T) cells expressing luciferase-tagged ELG1; Potency, µM (titrated, usually from 46.1 µM), actives largely listed as inhibitors; 330,000 tested, 2.3% active; HEK293T ELG1-luciferase reporter, luminescence, 16 h; DNA damage induced by 5-fluorouridine; further: nearly all actives have a fitted effect of over 55% in size
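HEK293T cells expressing luciferase-tagged ELG1 (2,000/well) received 5-Fluorouridine plus compound or DMSO for 16 hr at 37 °C. Luciferase was read by ONE-Glo luminescence after 30 min at room temperature.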
KB-V1 cytotox = qHTS assay for MDR1-selective chemotherapeutics: Primary screen using the drug-selected MDR subline cells KB-V1; KB-V1 MDR cells viability, CellTiter-Glo, 72 h; AID 1347076, 2019; Potency, µM (top dose mostly 46.1 µM), actives largely listed as cytotoxic; 400,000 tested, 3.4% active; further: nearly all actives have a fitted effect of over 60% in size
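KB-V1 MDR subline cells in DMEM (phenol-red free, 10% FBS) exposed to compounds in qHTS concentration series for 72 h at 37 degrees C. Viability read by CellTiter-Glo luminescence; concentration-effect curves fitted after normalization and correction.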
KB-3-1 tox = qHTS assay for MDR1-selective chemotherapeutics: Primary screen using the parental adenocarcinoma cell KB-3-1; KB-3-1 viability, CellTiter-Glo ATP luminescence, 72 h; Potency, µM (series often up to 46.1 µM), most hits filed as cytotoxic; 400,000 tested, 1.4% active; further: nearly all actives have a fitted effect of over 60% in size
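Cytotoxicity measured as CellTiter-Glo luminescence after 72 h at 37 C. Compound titrations were pinned onto drug-naive KB-3-1 parental adenocarcinoma cells grown in DMEM with 10% FBS, and normalized data fitted to concentration-response curves.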
SW480 rerep = A quantitative high throughput screen for small molecules that induce DNA re-replication in SW480 colon adenocarcinoma cells; 340,000 tested, 1.8% active; Potency, µM (top dose mostly 46.1 µM), usual class: activators; SW480 DNA re-replication, Hoechst DNA content imaging, 48 h; further: nearly all actives have a fitted effect of over 55% in size
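Compounds, transferred as 23 nL by pin tool, were incubated with cells for 48 hr; DNA content per nucleus was then quantified by Hoechst staining and fluorescence plate imaging.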
MCF10A rereplic = A quantitative high throughput screen for small molecules that induce DNA re-replication in MCF 10a normal breast cells. MCF 10A DNA re-replication, Hoechst nuclear intensity, 48 h. Potency, µM (titrated, usually from 46.1 µM), usual class: activators. 350,000 tested, 2.9% active; further: nearly all actives have a fitted effect of over 50% in size
Each line names hits and unclear results; the compound was inactive in the other large screens; ! = a repeat was not active. The call rests on the fitted dose curve; in most records, active means well fitted curve in the direction sought with a large enough effect; inconclusive means small, poorly fitted or top-dose-only effect, or another doubt; inactive means no such curve, though single readings can be large; an effect the other way counts as inactive or inconclusive.

CCCCn1c(SCC(=O)NC(C)CC)nc2ccc(N3CCOCC3)cc2c1=O (stereo not drawn)	KB-V1 cytotox 3.26µM
COC(=O)C1=C(C)NC2=C(C(=O)CC(c3cccs3)C2)C1c1ccsc1 (stereo not drawn)	ELG1 DNA repair inconclusive, KB-V1 cytotox 7.3µM, KB-3-1 tox inconclusive, SW480 rerep inconclusive, MCF10A rereplic inconclusive
N#C/C(=N\Nc1cccc(Cl)c1)C(=O)c1ccccc1	ELG1 DNA repair inconclusive, KB-V1 cytotox inconclusive, KB-3-1 tox 16.4µM, MCF10A rereplic inconclusive
c1ccc(-c2nc(N3CCNCC3)nc3ccccc23)cc1	ELG1 DNA repair inconclusive, KB-V1 cytotox inconclusive, SW480 rerep 23µM, MCF10A rereplic 0.71µM
Cc1cccc(C(=O)N[C@H](C(=O)Nc2ncc(C)s2)C(C)C)c1	ELG1 DNA repair inconclusive, KB-V1 cytotox 16µM, KB-3-1 tox inconclusive, SW480 rerep inconclusive
O=C1OCCN1C(=O)[C@H]1[C@H](c2ccc([N+](=O)[O-])cc2)C(c2ccc(F)cc2)=NN1c1ccccc1	ELG1 DNA repair inconclusive
COc1ccccc1NC(=O)Cn1cnc2sc(C(=O)Nc3cc(OC)c(OC)c(OC)c3)c(C)c2c1=O	ELG1 DNA repair 8.2µM
CC(C)CC(=O)n1nc(-c2cccnc2)nc1NCc1ccc(F)cc1	none (no result: ELG1 DNA repair, SW480 rerep, MCF10A rereplic)
CCN(CC(=O)NC1CCS(=O)(=O)C1)c1nc(-c2ccccc2)nc2ccccc12 (stereo not drawn)	ELG1 DNA repair 13µM
CC1(C)NC(=O)N(CC(O)COc2ccc(N3C(=O)c4ccccc4C3=O)cc2)C1=O (stereo not drawn)	none
CC(=O)Oc1ccc2c(c1)OC(c1ccccc1)CC21CC(C)(C)NC(=S)N1 (stereo not drawn)	KB-V1 cytotox inconclusive
Cc1ccccc1CSCC(=O)c1c(N)n(CC(C)C)c(=O)n(C)c1=O	ELG1 DNA repair inconclusive, KB-V1 cytotox 18µM, KB-3-1 tox inconclusive
Cc1ccccc1-c1nc(-c2ccc(NC(=O)c3ccc4c(c3)OCO4)cc2)no1	ELG1 DNA repair inconclusive, KB-V1 cytotox inconclusive, KB-3-1 tox inconclusive, MCF10A rereplic inconclusive
CN(C)c1nc(OCCNC(=O)COc2ccc(Cl)cc2Cl)nc(N(C)C)n1	ELG1 DNA repair 21µM, KB-V1 cytotox inconclusive
O=C(NCc1ccccc1)c1ccc(C(=O)NCc2ccccc2)cc1	none (no result: ELG1 DNA repair)
COc1ccc(NC(=O)C(=O)NCC(c2cccnc2)N2CCc3ccccc32)cc1OC (stereo not drawn)	none (no result: ELG1 DNA repair, SW480 rerep, MCF10A rereplic)
O=C(CCn1c(=O)c2sccc2n(Cc2cc(=O)n3ccccc3n2)c1=O)NCc1ccco1	none
CC(Sc1nc2ccccc2c(=O)n1C)C(=O)N(C)C1CCCCC1 (stereo not drawn)	KB-V1 cytotox 5.8µM, KB-3-1 tox inconclusive, MCF10A rereplic inconclusive
CCOC(=O)Nc1sc2c(c1C#N)CCCC2	ELG1 DNA repair inconclusive
CCCCCc1ccc(OCCCC[n+]2ccccc2)c(CCCCC)c1	ELG1 DNA repair 13µM, KB-V1 cytotox inconclusive, KB-3-1 tox inconclusive, SW480 rerep inconclusive, MCF10A rereplic 23µM
Clc1ccc(-c2cnc(Oc3ccccc3)nc2)cc1	ELG1 DNA repair inconclusive
CC(=O)OCCN1c2ccccc2Sc2cnccc21	KB-V1 cytotox 15µM, KB-3-1 tox 12µM (no result: ELG1 DNA repair, SW480 rerep, MCF10A rereplic)
Cc1ccc(-n2ncc3c(SCc4ccccn4)ncnc32)c(C)c1	ELG1 DNA repair inconclusive, KB-V1 cytotox 8.2µM, KB-3-1 tox inconclusive, MCF10A rereplic inconclusive
COc1ccc(OCC(=O)Nc2ccc(S(=O)(=O)N3CCOCC3)cc2)cc1	none
O=C(c1ccc(CS(=O)Cc2ccc(Cl)cc2)o1)N1CCN(c2ccccn2)CC1 (stereo not drawn)	ELG1 DNA repair inconclusive, KB-V1 cytotox inconclusive
CC(C)n1nc(C(=O)OCC(=O)c2c[nH]c3ccccc23)c2ccccc2c1=O	ELG1 DNA repair inconclusive
C=CCc1cc(OC)ccc1OCC(O)CN1CCN(c2ccc(OC)cc2)CC1 (stereo not drawn)	ELG1 DNA repair inconclusive, KB-V1 cytotox 18µM!, MCF10A rereplic inconclusive
COc1ccc(NC(=O)N(C)C[C@H]2Oc3c(NC(=O)Nc4ccc(C(F)(F)F)cc4)cccc3C(=O)N([C@H](C)CO)C[C@@H]2C)cc1	ELG1 DNA repair inconclusive, KB-3-1 tox inconclusive, MCF10A rereplic inconclusive
COc1ccccc1Cn1c(=S)[nH]c2cc(C(=O)N3CCC(C(N)=O)CC3)ccc2c1=O	none
CCCN(CCC)CCCNC(=O)c1cc2c(-c3ccc(Cl)cc3)nn(C)c2s1	none (no result: ELG1 DNA repair, SW480 rerep, MCF10A rereplic)
CCOC(=O)C1=C(N)N(c2ccccc2)C2=C(C(=O)CCC2)C1c1cccnc1 (stereo not drawn)	none
CCOc1ccccc1N1CCN(C(=O)c2ccncc2)CC1	SW480 rerep inconclusive
CC(C)Cn1c(N)c(C(=O)CSc2ccccc2)c(=O)n(C)c1=O	ELG1 DNA repair 23µM, KB-V1 cytotox inconclusive, KB-3-1 tox inconclusive
CC1Cc2ccccc2N1S(=O)(=O)c1ccc2c(c1)n(C)c(=O)c(=O)n2C (stereo not drawn)	KB-V1 cytotox 16µM
CCCn1c(OC)nc2c1c(=O)n(C)c(=O)n2C	none
O=C1c2cccc3cccc(c23)C(=O)N1CCN1CCN(CC(O)COc2ccc3ccccc3c2)CC1 (stereo not drawn)	ELG1 DNA repair 9.2µM, KB-V1 cytotox inconclusive, KB-3-1 tox inconclusive, SW480 rerep inconclusive, MCF10A rereplic inconclusive
COc1ccc(-c2nc(-c3ccc(NC(=O)c4ccncc4)cc3)no2)cc1OC	ELG1 DNA repair inconclusive, KB-V1 cytotox 10.3µM, KB-3-1 tox inconclusive
COc1cc(-c2nc(-c3ccccc3)c(-c3cc([N+](=O)[O-])ccc3C)[nH]2)cc(OC)c1OC	ELG1 DNA repair 7.31µM, KB-3-1 tox inconclusive, MCF10A rereplic inconclusive
COc1ccc(-c2cc(=Nc3c(C)n(C)n(-c4ccccc4)c3=O)c3ccccc3o2)cc1	ELG1 DNA repair inconclusive, KB-V1 cytotox inconclusive
CCOC(=O)c1sc(NC(=O)C(C)C)c(C#N)c1C	none
Cc1ccccc1-n1nnnc1SCC(=O)c1c(N)n(C2CC2)c(=O)[nH]c1=O	ELG1 DNA repair 20.6µM
Cc1ccc2c(c1)C(=O)OC(C(=O)Nc1ncc(Cc3ccc(Cl)cc3)s1)C2 (stereo not drawn)	none (no result: ELG1 DNA repair, SW480 rerep, MCF10A rereplic)
CCC(C)Cn1c(COc2ccc(OC)cc2)nc2ccccc21 (stereo not drawn)	none (no result: ELG1 DNA repair, SW480 rerep, MCF10A rereplic)
COc1cccc(C(=O)Oc2cc3c4c(c2)C(C)=CC(C)(C)N4C(=O)C3=O)c1	ELG1 DNA repair inconclusive, SW480 rerep 4.1µM, MCF10A rereplic inconclusive
CCOC(=O)c1cc2c(=O)n3ccccc3nc2n(Cc2ccco2)c1=NC(=O)c1ccccc1OCC	ELG1 DNA repair inconclusive
O=C(NNC(=S)NC1CCCCC1)c1sc2ccccc2c1Cl	KB-V1 cytotox 18µM, MCF10A rereplic inconclusive (no result: SW480 rerep)
CCC(C)Sc1ccc(-c2nc3ccc(Cl)cn3c2NCc2ccccc2)cc1 (stereo not drawn)	ELG1 DNA repair inconclusive, MCF10A rereplic 12µM
